Screen size: about 53,000 sequences; about 3,700 (7%) were called active.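 The calls were made as follows: active = gene knockdowns whose robust z-score for IL-1 alpha signal is at least 2 or at most -2, so actives lie on both sides; inactive = the rest.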 Only a selection was taken, and actives are over-represented in it overall.
Test: Components of the Cytosolic LPS Sensing Pathway: Gene Identification via Genome-wide siRNA Screen;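 also: robust z of the log signal after scaling to non-targeting control siRNA wells of the plate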
Details: RAW264.7 macrophages, IL-1a HTRF, actives lie on both sides, screened at 100 nM (by protocol), cells primed 5 h with Pam3CSK4 first
Procedure, shortened: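 RAW264.7; siRNA 100 nM final, RNAiMAX, 48h 37 degrees C; Pam3CSK4 5 h; LipidA + TransIT-TKO 24 h; IL-1a HTRF; CellTiter-Glo viability; robust z vs negative-control median.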

Sequence	z-score
GGCUUAAGGCUAAUGGUCUTT against Fxyd5	-0.778 (inactive)
CGUUUAUUGUAACCAGAAUTT against Fam168b	0.263 (inactive)
GCUUAAGGGAUAACAUAUUTT against Svs2	-0.756 (inactive)
GCUAGGUAUACAGCCAAAGTT against Spryd4	-0.699 (inactive)
GGAAGCGUAAAUAAGUGUCTT against Emp2	0.772 (inactive)
CCCACUUGUCUACAGCCUATT against Olfr1505	-2.65 (active)
GGAAAGAUUCCGAACAAUUTT against Rab8b	2.12 (active)
GUCAUCAUGAACCAAGAGATT against Olfr713	-2.18 (active)
GGACAGAGCAUCACAGAAGTT against Tmem154	-2.33 (active)
CCACUAAAAUCUUACUGGATT against Scn7a	0.671 (inactive)
GCCCUCAUACCUACUAUGUTT against 4631405J19Rik	0.787 (inactive)
CCCGUGCUUCAAAUAGAGATT against Cavin3	0.789 (inactive)
GGAACUGAGCCAAGAAGCUTT against Prox2	-2.16 (active)
CGUGUAGCAAUGAGAUAUUTT against Trpc5	0.162 (inactive)
GGAAGAUCAGCCAUACUAGTT against Klrb1f	2.12 (active)
GCCCAUCUUAGCAUUCUCUTT against Aldh4a1	-1.91 (inactive)
GGCUCCAAUAAAGUGCCUUTT against Elf3	1.46 (inactive)
GGUUCUCUGCCAGUUCUGUTT against Mid1	3.32 (active)
GGCGCAAAUACUUCUUCAUTT against Nrg1	0.533 (inactive)
CGUGAGAUCAUUGAUGUGGTT against Ankrd2	-1.16 (inactive)
CCCGUAUCUUUUUAGCUAATT against A630038E17Rik	0.35 (inactive)
GGAAUAUGUGCAGAAGCUGTT against Fgd2	-1.2 (inactive)

Sequence	z-score
CCACUGAAGGAAGUUCGCUTT against Amer2	0.21 (inactive)
GGACAGAUGGAAUAGUGAATT against Klra10	-0.657 (inactive)
GGACAAAUGGUAUUGUAGUTT against Coa5	-1.72 (inactive)
GGGCAAAUGUAAAAAGACUTT against Fst	1.28 (inactive)
CCUCUACAAUGUAACCAACTT against Kir3dl2	-0.183 (inactive)
GGCUGAGGAGAUAACCAUATT against Nemp2	-0.701 (inactive)
GGUAGACUGAACUUCAGCATT against Larp6	-1.31 (inactive)
GGCUGUGAAGAACUGGCAGTT against Rnaseh2a	1.85 (inactive)
GGAUUUAUCCCAAAAUCUATT against Tmem26	0.42 (inactive)
GGGUUUUCGGGAGAUCUGUTT against Ltbp4	-0.44 (inactive)
CCGUCGUCCUAGAAAAACCTT against Nsun7	-1.18 (inactive)
GGAAUUUCACUAACCUUAGTT against Tert	1.55 (inactive)
GGCAGCUGAAAGAAGAUCUTT against Dffa	3.21 (active)
GGAGAAAAACUGAGCAGCCTT against Chst12	-1.72 (inactive)
GGAAGGUAAUUGCUUUUAGTT against Gmeb1	0.533 (inactive)
GGCAGAGAGAUGUUACAAGTT against Ccl8	0.408 (inactive)
GGGUAUGGUUUCAUCACUUTT against Boll	-2.71 (active)
GGUUUGCCUAUUUUUUCUUTT against Trmt10c	1.9 (inactive)
GGCUCAAUAAAAUGAAGUGTT against Elovl2	2.03 (active)
GGCAAGUCUUUAAAAGUCCTT against Xrcc2	-1.48 (inactive)
GGUGGCCAAACAGGAAAAGTT against Fau	0.91 (inactive)
GGGCUCUACUAUUUUUUUUTT against Polh	-2.68 (active)

Sequence	z-score
GGUUGUGAGUCAGUCUAGUTT against Tia1	-1.55 (inactive)
GCAUUGUGCUUUUGACAACTT against Abca15	-0.173 (inactive)
GCAGUUUUAACUGGCCAUATT against Nr2f2	1.7 (inactive)
GGAUCUUAGCAUGUCAACATT against Zfp330	-1.29 (inactive)
CCUUGACCUUAAUGUCUUCTT against Fgf23	2.05 (active)
CCCACUGGUUUGUUUAAACTT against Hbegf	0.555 (inactive)
GGAGAAGAUGUGGAGACAUTT against Edf1	-1.3 (inactive)
GUGUAGCUCUUCACAGUUATT against Fgf2os	0.673 (inactive)
CCCGGGUCUUUGAUAUCUUTT against Evi5l	2.03 (active)
CGGUGCGAUCUCUCAAAGUTT against Cryba4	2.97 (active)
GCGAUGUCAAUCAAUUCUGTT against Gpr37l1	0.513 (inactive)
GGGCUGAUGUGGGCUAAAUTT against Tmem38a	2.47 (active)
CCAUCAUGACGGUUCCCUATT against Mrgpra5	-1.43 (inactive)
GGAGCACAAUAGUAAACUATT against Polr1a	2.78 (active)
GCCAAAUCAUGGGUCUGGUTT against Npas3	0.969 (inactive)
GGAAGAUUAUAUUGAGAGATT against Bnip3	1.11 (inactive)
GGAAAAGCAAGAGGAAAGATT against Ifnb1	2.39 (active)
GGUCAAAGUGAUUGUGUGUTT against Cdh16	0.555 (inactive)
GGGAGAAUUGUAGAUUAUUTT against Myo10	0.475 (inactive)
CGUGUUUGAUCACUACUCUTT against Tnfaip8l2	-0.593 (inactive)
GGCACUGUAGACAAACUCUTT against Stxbp1	-0.468 (inactive)
GGAAGAUAAAUGUCACAAATT against AA792892	0.392 (inactive)

Sequence	z-score
GCCUGUGCAAAAAGUAGGGTT against Grasp	-0.0182 (inactive)
CGAGUUUGACCGGACCAUCTT against Ssna1	2.44 (active)
GGAUUAUAUGCCAAGUGAUTT against Phyh	0.179 (inactive)
CCAACGCGAACGAGAACUATT against C1qb	-0.0813 (inactive)
GGAUGCAGUACGAAAUUCUTT against Psmd1	-2.93 (active)
GGUGGAGUUAGAAAACUACTT against BC048679	-0.341 (inactive)
GGUGGAAGGCUUUUUCUACTT against Olfr1104	1.63 (inactive)
GGAUUUAGGCUACUUUUUCTT against Art4	-0.387 (inactive)
GGCUUAAUUGCUAGCCAAGTT against Slc7a13	0.849 (inactive)
GGUACCUCUACACAGAUGATT against Fgf21	0.0136 (inactive)
GGAAGUCCACAUUGCUGGUTT against Slc2a9	1.85 (inactive)
CCGUUACCUUUUAAGCCUGTT against Socs6	-1.2 (inactive)
GGGUACCUCGUGGUACAUUTT against Rapgef3	0.352 (inactive)
GCAGCUUAAGUUGCCCAAGTT against Aatk	-0.27 (inactive)
CGACAGAGGAAAACAUAAATT against St13	-2.55 (active)
GCCUCUUAGUAGAGACAGUTT against Naa80	-0.725 (inactive)
GAUCAUCACAGAGGUCCAGTT against Fabp6	0.308 (inactive)
CCCACCAGUAAGGAGUUCATT against Dido1	-0.177 (inactive)
GCCACCUAAUUUACAAUCUTT against Ccn3	0.573 (inactive)
GCCUGACGGCACGUAUGUATT against Acox1	0.527 (inactive)
CCUUUGUAACUGGAAUUCUTT against Olfr197	1.74 (inactive)
GCCACUCAGAGUGUGGAGUTT against Ddx20	-0.95 (inactive)

Sequence	z-score
GGAGAUCCAAGAGAAAUUUTT against Csf3r	1.18 (inactive)
GGAGUGAAGGCCAGCUGAATT against Son	-0.848 (inactive)
GGGCAAAGGGAGUGACAAATT against Skp2	-1.95 (inactive)
GGAGCUGCUUUCAAAGCUGTT against Ccdc136	-0.831 (inactive)
GGCCAGGAGAAGAAGAUACTT against Tet2	-0.261 (inactive)
GGACAAAGAAAAAGAUUCCTT against Stxbp6	-0.169 (inactive)
CCACCUGUCGAGAUGUCGUTT against Ppp1r13b	1.1 (inactive)
GGAAAUAGAUUUUCAGCUCTT against Dnase2b	0.138 (inactive)
CGCAGCCUUUACCUCCGAATT against Plekha8	-1.12 (inactive)
GGCCUCCUAACAAUUCAGCTT against Foxp1	0.0693 (inactive)
UUGUGACCAAUUUCUGAAUTT against Pgbd1	-0.594 (inactive)
GGAAGGUGAAGCCAGUUUCTT against Traf3ip2	2.02 (active)
CCUCUGUGAUUUCAUUCUUTT against Hhip	-0.991 (inactive)
CCACUUCCAUAGAGAUUUUTT against Tmx3	2.93 (active)
GGCAUCUCUCCAAUAACCUTT against Fbxw2	-1.2 (inactive)
GGAAAUAGUUGGUUUUGAATT against Slfn1	-1.95 (inactive)
GGAGUUUGUUAAUUUCGCATT against Rundc3a	0.612 (inactive)
GCUCAGGAAUUUGACACCATT against Adgrl3	-1.33 (inactive)
GGCACAUUGUGGUGUCUUGTT against Pycr1	-3e-05 (inactive)
CGACGAAUGUCCUGAACAUTT against Tmem106a	-0.193 (inactive)
